# Mdm2-MdmX inh – disrupts the human Mdm2-MdmX interaction; inhibition, % at 8 µM; SaOS-2 split-luciferase Mdm2/MdmX complementation, luminescence; AID 485346; O15151+Q00987; actives 3% (n = 330,000);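 active means inhibition of at least 50% at 8 µM in the primary screen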
# Jurkat NFkB inh – inhibitors of the PMA/ionomycin-induced NF-kB reporter in Jurkat cells. PMA/ionomycin-induced NF-kB luciferase reporter, luminescence. inhibition, % at 4 µM. actives 0.53% (n = 330,000); in the data active means inhibition above about 50%
# Gli-Sufu block – Gli-Sufu pathway antagonism; Sufu-KO-LIGHT fibroblasts, Gli luciferase reporter luminescence; inhibition, % at 5 µM; actives 0.74% (n = 340,000); AID 588413;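 active means inhibition above about 55%, limit read from the data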;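 further: 0% = DMSO-treated cells and 100% = wells with medium but no cells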
# Shn3 3UTR inh – reduces Shn3 3'UTR luciferase signal in osteoblasts; Clone20 osteoblast Shn3 3'UTR firefly luciferase, 24 h; inhibition, % at 12.5 µM; actives 0.52% (n = 360,000);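 active means mean inhibition of at least 75% with every replicate also reaching 75%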;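 further: 0% = median of neutral control wells and 100% = pilot-screen positive control compound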
# 697 NFkB inh – inhibitors of the PMA/ionomycin-induced NF-kB reporter in 697 B cells. actives 0.33% (n = 330,000). inhibition, % at 4 µM. 697 B-cell NF-kB luciferase reporter, 16 h. AID 435022; in the data active means inhibition above about 35%
# 697 NFkB conf – lowers PMA/ionomycin-induced NF-kB signal in 697 B cells. 697 B-cell NF-kB luciferase, 16 h. shares compounds with 697 NFkB inh. actives 35% (n = 2,000). inhibition, % at 4 µM. AID 449746; in the data active means inhibition mostly above about 28%, no sharp cut-off; inactive means mostly below about 22%
# Mdm2 MdmX conf – human Mdm2/MdmX binding inhibition, confirmed | inhibition, % at 8 µM | luminescent assay | shares compounds with Mdm2-MdmX inh | AID 489028 | actives 55% (n = 10,000); in the data active means inhibition above about 40%
# Full FLuc ctr – counter-screen for Mdm2/MdmX inhibitors: full-length luciferase | shares compounds with Mdm2-MdmX inh | SaOS-2 full-length luciferase counterscreen, luminescence | inhibition, % at 8 µM | actives 77% (n = 6,200) | AID 504607;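 active means mean inhibition at 8 µM reaching about 37%, which flags the compound as non-specific, limit read from the data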;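 further: p53-null SaOS-2 cells with luciferase driven by a doxycycline-inducible promoter; compound on cells about two nights before reading with doxycycline added after day one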
# Starred values were filed as active, the others as inactive; i = inactive; / = no result given. Only some compounds are listed: those with a hit (about 3.8% of all), similar ones and a draw of the others.
SMILES,Mdm2-MdmX inh,Jurkat NFkB inh,Gli-Sufu block,Shn3 3UTR inh,697 NFkB inh,697 NFkB conf,others
COc1cc(C2(c3ccc(O)c(OC)c3)C(=O)N(C)c3ccc(C)cc32)ccc1O,11,13,5,0,27,/,
CCCCCCSc1ccc(-c2nc3ccc(C)cn3c2NCc2ccccc2)cc1OC,49,-11,2,-1,-19,/,
CCC(C)(C)c1ccc(OCCCC[n+]2ccccc2)c(C(C)(C)CC)c1,84*,45,/,81,78*,34*,Mdm2 MdmX conf=94*;Full FLuc ctr=56*
NC(=O)c1ccc[n+]([C@H]2O[C@@H](COP(=O)([O-])OP(=O)(O)OC[C@H]3O[C@@H](n4cnc5c(N)ncnc54)[C@H](O)[C@@H]3O)[C@H](O)[C@@H]2O)c1,-23,4,6,-2,11,/,
c1ccc(-c2nc(N3CCOCC3)c3ccccc3n2)nc1,43,-16,-2,8,-40,/,
CCOC(=O)N1CCN(S(=O)(=O)N2CCCC(C(=O)NCc3cccc(OC)c3)C2)CC1 (centres undefined),22,-6,-3,6,-9,/,
Cc1ccc(NC2=C/C(=N/S(=O)(=O)c3cccs3)c3ccccc3C2=O)cc1C,/,/,2,-5,/,/,
CCc1ccc(NC(=O)[C@H](Cc2c[nH]c3ccccc23)NC(=O)[C@@H]2Cc3ccccc3CN2)cc1,93*,-67,-17,-31,i,-76,Mdm2 MdmX conf=83*;Full FLuc ctr=24
Cc1ccc([C@H]2C[C@H](n3cc(C4CC4)nn3)[C@@H](O)CN2C(=O)c2cccs2)cc1,/,/,/,-25,/,/,
COc1ccc(S(=O)(=O)N2CCOCC2)cc1NC(=O)COC(=O)c1[nH]c(C)c(C(C)=O)c1C,33,13,5,5,14,/,
N/C(=N\OC(=O)COc1ccc(Br)cc1Cl)c1ccccn1,-55,-111,-64,-4,-317,-315,
CC(=O)Oc1c(Br)cc(N(C(C)=O)S(=O)(=O)c2ccccc2)c2ccccc12,10,10,39,0,-24,/,
Cc1ccc(/C=C2\SC(=S)N(CCCC(=O)NC3CCCC3)C2=O)cc1,63*,19,16,34,85*,80*,Mdm2 MdmX conf=34
CN(Cc1ccccc1)C(=O)c1ccc(NC(=O)Cc2ccc(NC(=O)C3CCN(S(=O)(=O)c4cccc([N+](=O)[O-])c4)CC3)cc2)cc1,/,/,16,51,/,/,
S=C(NCc1ccco1)N/N=C/c1ccccc1Cl,9,7,-5,-11,-25,/,
COc1cc(C2C(C#N)=C(N)Oc3cc(N)ccc32)cc(OC)c1OC (centres undefined),88*,45,55*,0,39*,45*,Mdm2 MdmX conf=66*;Full FLuc ctr=68*
O=C(Nc1ccc(N2CCCCC2)cc1)c1ccc([N+](=O)[O-])o1,34,-17,-6,71,-51,/,
Cc1ccc(C(=O)C[n+]2cc(-c3ccc(C)cc3)n3c2CCCCC3)cc1,53*,46,88*,74,80*,54*,Mdm2 MdmX conf=54*;Full FLuc ctr=48*
Cc1ccc(CSCC(=O)Nc2ccccc2C(=O)O)cc1,52*,-25,-53,-64,i,-394,Mdm2 MdmX conf=-14
COc1ccc(N/N=C(\C#N)C(=N)N2CCCCC2)cc1,-21,-44,-57,-31,-54,/,
Cc1cccc(Nc2nc(N3CCCCC3)nc(N3CCCCC3)n2)c1,5,-3,-8,12,8,/,
COCCNC(=O)c1cc(-c2ccc(-c3ccccc3)cc2)nc2ccccc12,88*,-83,8,21,i,i,Mdm2 MdmX conf=84*;Full FLuc ctr=46*
CC[C@@H]1C/C=C\Cc2ccccc2[C@@H](C(=O)C[C@H](O)CC(C)=O)OC1=O,-16,18,5,8,13,/,
O=C(O)c1ccc(N/N=C/c2cc3ccccc3nc2Cl)cc1,-5,-12,-37,-48,-151,/,
CCOc1ccc2nc(NC(=O)c3ccccn3)sc2c1,76*,-68,-5,65,-459,-257,Mdm2 MdmX conf=76*;Full FLuc ctr=42*
SMILES,Mdm2-MdmX inh,Jurkat NFkB inh,Gli-Sufu block,Shn3 3UTR inh,697 NFkB inh,697 NFkB conf,others
Cc1noc(C)c1CSc1nc2[nH]ncc2c(=O)n1-c1ccccc1,69*,39,32,/,55*,55*,Mdm2 MdmX conf=68*;Full FLuc ctr=61*
Cc1ccc(-c2csc(N3C(=N)SCC3=O)n2)cc1,-136,-104,-91,/,-268,-169,
CCCn1cc(CN2CCC(n3nccc3NC(=O)c3ccc4c(c3)OCO4)CC2)c(C)n1,15,8,9,-6,11,/,
Cn1c(=O)c2nc(NCc3ccccc3)cnc2n(C)c1=O,27,8,18,3,-5,/,
Cc1ccc(-n2ncc3c(SCc4ccccn4)ncnc32)c(C)c1,84*,-78,-2,34,i,i,Mdm2 MdmX conf=78*;Full FLuc ctr=28
O=C(COc1ccc(-c2ccccc2)cc1)N1CCN(C(=O)c2cccs2)CC1,-9,16,-3,7,-4,/,
C(=N\Nc1nc(Nc2ccccc2)nc(Nc2ccccc2)n1)/c1cccnc1,72*,-15,3,4,35*,30*,Mdm2 MdmX conf=51*;Full FLuc ctr=81*
O=C(NCc1ccccn1)c1cc(-c2ccc(-c3ccccc3)cc2)nc2ccccc12,84*,-53,-53,15,i,i,Mdm2 MdmX conf=61*;Full FLuc ctr=54*
O=C(CCl)N1c2ccccc2OCC1c1ccccc1 (centres undefined),13,7,-4,-1,22,/,
CCN(c1ccccc1)S(=O)(=O)c1cc(NC(=O)Nc2ccccc2C#N)ccc1Cl,-34,5,-3,2,-8,/,
Cc1ccc2nc(-c3ccccc3N)[nH]c2c1,-183,-149,-69,-26,-265,-196,
CS(=O)(=O)Nc1ccc2c(c1)[C@H]1C[C@H](CC(=O)NCc3cccc(F)c3)O[C@@H](CO)[C@H]1O2,/,/,/,0,/,/,
O=C(NC1CCN(CC(=O)N(c2ccccc2)c2ccccc2)CC1)c1ccc([N+](=O)[O-])cc1,23,22,36,38,14,/,
O=C(c1cc(-c2ccccc2)nc2ccccc12)N1CCN(c2ccccc2O)CC1,24,16,13,10,-14,/,
CC(=O)N1CCc2cc(S(=O)(=O)NC(C)c3ccccc3)ccc21 (centres undefined),12,14,27,28,-32,/,
O=C1CC/C=C\C[C@@H](CC(=O)N(CCO)Cc2ccccc2)C(=O)NC[C@@H](c2ccccc2)O1,6,-4,-3,-10,3,/,
CC1(C)CC[C@]2(C(=O)O)[C@H](O)C[C@]3(C)C(=CCC4[C@@]5(C)C[C@H](O)[C@H](O)[C@@](C)(CO)C5CC[C@]43C)[C@@H]2C1 (some centres undefined),1,-1,-2,7,22,/,
O=C1CCN(CCc2ccccc2)CCN1CCSc1ccccc1,3,8,-28,-29,-12,/,
CCN1C(=O)[C@@H]2Cc3c([nH]c4ccccc34)C(c3ccc(OC)cc3)N2C1=S (some centres undefined),73*,-35,-8,18,i,-380,Mdm2 MdmX conf=58*;Full FLuc ctr=58*
CCCN1C(=O)c2ccccc2NC1c1ccc(OC)cc1O (centres undefined),64*,0,23,14,-310,-292,Mdm2 MdmX conf=54*;Full FLuc ctr=72*
COc1cc(C2c3cc4c(cc3OC(NCCc3ccccc3)C2C)OCO4)cc(OC)c1OC (centres undefined),/,/,43,21,/,/,
CC(=O)Nc1cccc(OCC(O)Cn2c(C)nc3ccccc32)c1 (centres undefined),10,1,-4,4,3,/,
COc1cccc(/C=C2/SC(=S)N(CCCC(=O)Nc3ccc(O)cc3)C2=O)c1,100*,-8,49,29,80*,74*,Mdm2 MdmX conf=85*;Full FLuc ctr=3
O=C(Oc1ccc(Cl)c2cccnc12)N1CCOCC1,3,0,-1,-1,13,/,

# Assay outcomes deposited in PubChem BioAssay by several laboratories.
